Test results: PubChem BioAssay AID760 (NMMLSC, 2007)
About 360 (0.19%) of roughly 190,000 compounds were called active. Roughly 2% stayed inconclusive and do not appear here. The sample holds actives, similar compounds and a random draw of the others, so the mix is not that of the screen. A number with no mark means an inactive call.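 The calls were made as follows: active = GTP binding activity at least 20 points away from 100%, either lowered or raised; inconclusive = signal likely due to the compound's own green fluorescence; inactive = the rest.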

Biological target: Ras-related protein Rab-2A (Canis lupus familiaris) (UniProt P61105)
Test: modulators of GTP binding to Rab2A wildtype, primary screen, biochemical, dog, bead-based flow cytometry, multiplex (AID 760);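 also: 0% = beads with excess unlabeled GTP and 100% = no-compound control corrected for plate trend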
Settings: GST-Rab2 wt beads, Bodipy-GTP binding, at 10 µM

First: COc1ccc(CC(=O)N[C@@H](CCSC)c2nc3ccccc3[nH]2)cc1
Second: COc1ccc(-c2nn(-c3ccccc3)cc2CN2CCCO2)c(F)c1
The GTP binding activity of the first is lower: 99% for the first, 100% for the second.

First: S=C(NCc1ccc2c(c1)OCO2)NCc1ccco1
Second: Cc1ccc(CNC(=O)CCNS(=O)(=O)c2ccc(Br)s2)cc1
The GTP binding activity of the first is higher: 101% for the first, 99% for the second.

Going from C=CCN(CC=C)S(=O)(=O)c1ccc(C(=O)Nc2sc3c(c2C(N)=O)CCCCC3)cc1 to COCCN(CCOC)S(=O)(=O)c1ccc(C(=O)Nc2nc3c(s2)CCc2ccccc2-3)cc1, the GTP binding activity rises from 101% to 102%.

First: COc1ccc2oc(=O)c(C(=O)N3CCCC3)cc2c1
Second: CCOC(=O)c1oc2c(CN3CCN(CCO)CC3)c(O)c(CC)cc2c(=O)c1-c1nc2ccccc2s1
The GTP binding activity of the first is lower: 98% for the first, 99% for the second.

O=S(=O)(NCc1ccccc1)c1ccc(S(=O)(=O)N2CCCC2)cc1 and COC(=O)C1=C(C)NC(=O)/C1=C/c1ccc(CNS(=O)(=O)c2ccc(C)cc2)o1 are the same in GTP binding activity: 100% for the first, 100% for the second.

Going from C=CCC(C(=O)c1ccccc1)[N+](C)(C)CC=C (centres undefined) to Cc1ccc(CSCC(N)C(=O)O)cc1 (centres undefined), the GTP binding activity rises from 96% to 97%.

O=C(COC(=O)C12CC3CC(CC(O)(C3)C1)C2)NC12CC3CC(CC(C3)C1)C2 and Cc1nc(N2CCOCC2)sc1C(=O)NN are the same in GTP binding activity: 100% for the first, 100% for the second.

First: COc1ccc(Cl)cc1N(CC(=O)N/N=C/c1ccc(OCC(N)=O)cc1)S(C)(=O)=O
Second: N/C(=N\OC(=O)COc1ccc([N+](=O)[O-])cc1)c1ccc(Br)cc1
The GTP binding activity of the first is higher: 99% for the first, 98% for the second.

Compared with CCOc1ccc(C(C)=O)cc1CSc1nnc(-c2ccncc2)n1CCOC, O=C(CCN1C(=O)c2ccccc2C1=O)NCCCn1ccnc1 is higher in GTP binding activity: 99% for the first, 101% for the second.

Going from Cc1ccc(C(=O)CS(C)(=O)=O)cc1 to O=C(CSc1ccc([N+](=O)[O-])cn1)Nc1ccc(N2CCOCC2)c(Cl)c1, the GTP binding activity falls from 104% to 96%.

CCCOC1CCCN(Cc2cn(C)nc2-c2ccccc2F)C1 (centres undefined) showed a GTP binding activity of 96%.

C=CCN(CC=C)S(=O)(=O)c1ccc(C(=O)Nc2nc3c(s2)CCc2ccccc2-3)cc1 was tested, and the GTP binding activity was 39% (active).
With O=c1/c(=C/c2ccc(CNS(=O)(=O)c3ccccc3)o2)sc2n1CCN=2 the GTP binding activity was 74% (active).
For Cc1ccc(SC(CC(=O)c2ccc(C(C)(C)C)cc2)C(=O)O)cc1 (centres undefined), the GTP binding activity was 78% (active).
